A short description of assay [1]: compound effects on lung adenocarcinoma cell viability – A549, calcein-AM fluorescence, 48 h, basal, profiling panel (AID 1162). Note: test concentration not given here. The following applies: higher = more signal.
Assay [2] is described as follows: compound effects on differentiated 3T3-L1 adipocyte viability – cell-based, 3T3-L1 adipocytes, calcein-AM fluorescence, 48 h, basal, profiling panel (AID 1163). Note: test concentration not given here. The following applies: 3T3-L1 adipocytes viability, higher = more signal.
Assay [3] in a line: compound effects on hepatocellular carcinoma cell viability – HepG2, calcein-AM fluorescence, 48 h, basal, profiling panel (AID 1164). Note: test concentration not given here. Conditions: higher = more signal.
Assay [4] in a line: compound effects on multiple myeloma cell viability – MM1S, calcein-AM fluorescence, 48 h, basal, profiling panel (AID 1165). Note: test concentration not given here. Conditions: higher = more signal.
Assay [5] in a line: calcein-AM signal in unstimulated myeloma cells – cell-based, calcein-AM fluorescence, 48 h, PK04 Diversity Set, profiling panel (AID 1166).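 Note: cells grown under basal conditions without added stimulus; test concentration not given here.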 The following applies: RPMI8226 myeloma viability, higher = more signal.
Assay [6] can be described thus: JC-1 mitochondrial signal, unstimulated HepG2 cells – cell-based, JC-1 fluorescence, 24 h, 100 nL compound, profiling panel (AID 1167). Note: test concentration not given here. The following applies: HepG2 mitochondrial potential, higher = more signal.
Assay [7] can be described thus: JC-1 mitochondrial signal, unstimulated adipocytes – cell-based, JC-1 fluorescence, 3T3-L1 adipocytes, 24 h, 100 nL compound, profiling panel (AID 1168). Note: test concentration not given here. Conditions: JC-1 mitochondrial fluorescence, higher = more signal, called active from +8 up or from −8 down.
A short description of assay [8]: JC-1 mitochondrial signal, unstimulated myeloma cells – cell-based, JC-1 fluorescence, RPMI8226, 24 h, 100 nL compound, profiling panel (AID 1169). Note: test concentration not given here. The following applies: JC-1 mitochondrial potential fluorescence, higher = more signal.
A short description of assay [9]: JC-1 mitochondrial signal, unstimulated MM1S myeloma – cell-based, JC-1 fluorescence, 24 h, 100 nL compound, profiling panel (AID 1170). Note: test concentration not given here. The following applies: MM1S mitochondrial potential, higher = more signal.
A short description of assay [10]: resazurin metabolic signal in A549 cells – cell-based, resazurin fluorescence, 24 h, PK04 Diversity Set, profiling panel (AID 1171). Note: test concentration not given here. The following applies: A549 viability, higher = more signal, called active from +8 up or from −8 down. Background: Resazurin is reduced to fluorescent resorufin, in cell work by metabolically active cells.
Assay [11] can be described thus: resazurin metabolic signal in HepG2 cells – cell-based, resazurin fluorescence, 24 h, PK04 Diversity Set, profiling panel (AID 1172). Note: test concentration not given here. Conditions: HepG2 viability, higher = more signal.
Assay [12] is described as follows: budding yeast growth changes without added modifier – OD600, strain BY4716, 24 h, basal condition, primary screen (AID 1173). The following applies: S. cerevisiae BY4716 growth, OD600, 24 h; higher = more signal, called active from +8 up or from −8 down.
A short description of assay [13]: viability profiling in MM1S myeloma cells – cell-based, resazurin fluorescence, basal, 24 h, PK04 Diversity Set, profiling panel (AID 1174). Note: test concentration not given here. The following applies: higher = more signal, called active from +8 up or from −8 down.
Assay [14] concerns the target Dihydroorotate dehydrogenase (quinone), mitochondrial (Plasmodium falciparum (isolate 3D7)) (UniProt Q08210). In words: inhibition of P. falciparum DHODH – biochemical, C-terminal His tag, absorbance 600 nm, primary screen (AID 1175).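 Note: recombinant parasite enzyme with a five histidine tag at its C terminus; test concentration not given here.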 The following applies: PfDHODH enzyme, DCIP absorbance 600 nm; higher = more signal, called active from +8 up or from −8 down.
Assay [15] can be described thus: inhibition of PAO1 biofilm formation – strain PAO1, LB-PBS medium, absorbance 600 nm, primary screen (AID 1176). Note: test concentration not given here. Conditions: P. aeruginosa PAO1 growth/biofilm, A600, 12 h; higher = more signal.
Assay [16] in a line: growth modulation of vineyard yeast isolate – strain RM11-1a, OD600, basal, 24 h, primary screen (AID 1177).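 Note: cultures grown under basal conditions with no added stressor; test concentration not given here.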 The following applies: S. cerevisiae RM11-1a growth, OD600, 24 h; higher = more signal, called active from +8 up or from −8 down.
The nature of assay [17]: growth of efflux-deficient E. coli DRC39 – strain DRC39, OD650, 24 h, E. coli filamentation inducers, primary screen (AID 1178).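 Note: growth measured as culture turbidity by optical density at 650 nm; test concentration not given here.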 Conditions: E. coli DRC39 acrAB, higher = more signal, called active from +8 up or from −8 down.
The nature of assay [18]: growth of efflux-deficient E. coli DRC39 – strain DRC39, OD650, 48 h, E. coli filamentation inducers, primary screen (AID 1179).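 Note: screen aims at cell division blockers that make cells filament.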 The following applies: E. coli DRC39 delta-acrAB growth, higher = more signal, called active from +8 up or from −8 down.
The nature of assay [19]: viability profiling in RPMI8226 myeloma cells – cell-based, resazurin fluorescence, basal, 24 h, PK04 Diversity Set, profiling panel (AID 1180).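 Note: RPMI8826 multiple myeloma cell line at 5000 cells per well; test concentration not given here.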 Conditions: higher = more signal.
For assay [20], the target named is E3 ubiquitin-protein ligase XIAP (Homo sapiens) (UniProt P98170). In words: small molecules binding XIAP protein – biophysical, small-molecule microarray, fluorescence 635 nm, primary screen (AID 1181).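 Note: score merges 667 nm emission and signal to noise over triplicate slides.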 Conditions: higher = more signal.

Active and inactive are the calls of the source. Unless noted, the rule behind the calls is not given here.

Sequence of Dihydroorotate dehydrogenase (quinone), mitochondrial (Plasmodium falciparum (isolate 3D7)) (Q08210 whole entry, looked up): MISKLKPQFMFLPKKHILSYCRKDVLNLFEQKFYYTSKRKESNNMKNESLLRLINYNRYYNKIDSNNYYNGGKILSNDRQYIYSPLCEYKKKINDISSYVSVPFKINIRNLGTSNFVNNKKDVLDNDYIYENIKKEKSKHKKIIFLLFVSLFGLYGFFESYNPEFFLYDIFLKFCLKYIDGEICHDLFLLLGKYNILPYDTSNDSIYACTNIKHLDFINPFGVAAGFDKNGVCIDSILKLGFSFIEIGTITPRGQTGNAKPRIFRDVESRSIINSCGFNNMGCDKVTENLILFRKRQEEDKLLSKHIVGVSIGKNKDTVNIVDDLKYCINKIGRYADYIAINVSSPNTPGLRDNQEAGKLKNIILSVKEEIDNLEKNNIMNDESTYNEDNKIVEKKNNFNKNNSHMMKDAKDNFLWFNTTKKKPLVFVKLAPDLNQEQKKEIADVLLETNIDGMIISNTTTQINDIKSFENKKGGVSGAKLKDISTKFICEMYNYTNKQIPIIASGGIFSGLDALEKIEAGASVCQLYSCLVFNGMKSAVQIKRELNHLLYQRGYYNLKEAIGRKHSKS
Sequence of E3 ubiquitin-protein ligase XIAP (Homo sapiens) (P98170 whole entry, looked up): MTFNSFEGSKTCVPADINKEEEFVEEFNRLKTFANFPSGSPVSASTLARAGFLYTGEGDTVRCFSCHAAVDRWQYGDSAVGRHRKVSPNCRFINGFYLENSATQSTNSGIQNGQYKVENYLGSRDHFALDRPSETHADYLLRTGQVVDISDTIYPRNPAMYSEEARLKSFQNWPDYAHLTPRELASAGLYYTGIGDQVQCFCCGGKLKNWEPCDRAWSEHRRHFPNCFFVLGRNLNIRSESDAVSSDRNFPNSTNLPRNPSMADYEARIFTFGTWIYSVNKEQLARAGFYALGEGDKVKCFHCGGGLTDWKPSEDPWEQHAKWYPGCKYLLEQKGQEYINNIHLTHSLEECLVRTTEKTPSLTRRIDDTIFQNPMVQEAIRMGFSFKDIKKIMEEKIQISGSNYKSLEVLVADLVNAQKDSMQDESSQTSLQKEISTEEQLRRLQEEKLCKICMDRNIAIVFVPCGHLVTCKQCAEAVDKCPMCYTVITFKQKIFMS

Turning to `COCCOC(=O)N1C(=O)[C@@]2(c3cc(C#CC4(O)CCCCCC4)ccc31)[C@H](C(=O)N1CCc3cc(OC)c(OC)cc3C1)[C@H]1C(=O)O[C@H](c3ccccc3)[C@H](c3ccccc3)N1[C@@H]2c1ccc(O)cc1`, the z-score in [1] is -0.635; in assay [2], 1.29; in assay [3], 0.582; in assay [4], -1.06; in assay [5] it was -0.964; in assay [6], -0.145. The z-score is -0.093 (inactive) in assay [7]; -1.06 in [8]; 0.318 in [9]; -0.311 (inactive) in [10]; -0.511 in [11]; 0.257 (inactive) in assay [12]. Moreover, the z-score in assay [13] is -0.263 (inactive); in assay [15], 1.18 (inactive); in assay [16], 1.39 (inactive); in assay [17], -0.282 (inactive); in [18] it was -0.252 (inactive); in [19], -0.0713. In addition, the composite z-score is 0.7 (inactive) in [14] and -0.0703 in assay [20].
For `C=CC[C@@]1(C(=O)N(C)C)N=C(c2ccc(OCCCO)cc2)O[C@@H]1c1ccccc1`, the z-score in assay [1] is -0.511; in assay [2], -0.681; in assay [3], -0.815; in [4], -1.01; in assay [5], 0.127; in [6], -0.644. Moreover, the z-score in [7] was -0.895 (inactive); in [8], -0.305; in [9] it was -0.491; in [10] it was 0.79 (inactive); in assay [11] it was 0.879; in [12], -2.54 (inactive). For the same molecule, the z-score in assay [13] is -0.235 (inactive); in assay [15] it was 0.95 (inactive); in assay [16], -0.422 (inactive); in [17], -0.936 (inactive); in assay [18], -0.649 (inactive); in assay [19], 0.267. The composite z-score was 0.13 (inactive) in assay [14] and -0.33 in assay [20].
As for `CN(C)CCCCNC(=O)[C@H]1C[C@H]2C(=O)NCC(=O)N2[C@H]1c1cccc(OCCO)c1`, the z-score in assay [1] was 1.11; in [2] it was -0.237; in [3], -0.13; in assay [4], 0.585; in assay [5], 0.0875; in assay [6] it was 0.348. In addition, the z-score in [7] is 0.871 (inactive); in assay [8], -0.223; in [9], -0.348; in assay [10], 1.26 (inactive); in assay [11], 1.15; in assay [12], 0.425 (inactive). Further, the z-score in assay [13] is 1.59 (inactive); in [15], -0.711 (inactive); in assay [16], 1.06 (inactive); in assay [17], 0.779 (inactive); in assay [18] it was 0.834 (inactive); in [19] it was 0.158. Moreover, the composite z-score is -0.0392 (inactive) in assay [14] and -0.0286 in assay [20].
With `CC(C)(C)N1CC=CC23O[C@@H]4/C=C\CCCOC(=O)C4[C@H]2C(=O)N(CCCCCCO)[C@@H]3C1=O` (stereo not given in full), the z-score is 0.0079 in [1]; 0.164 in assay [2]; 0.797 in assay [3]; 1.83 in assay [4]; -0.0296 in assay [5]; 1.17 in assay [6]. Besides, the z-score was 1.04 (inactive) in [7]; 0.116 in [8]; -0.892 in assay [9]; 0.204 (inactive) in assay [10]; 0.232 in assay [11]; -0.584 (inactive) in [12]. Also, the z-score was 0.702 (inactive) in assay [13]; 1.2 (inactive) in [15]; -1.13 (inactive) in [16]; -0.11 (inactive) in [17]; 0.602 (inactive) in assay [18]; 1.06 in [19]. Further, the composite z-score was -1.58 (inactive) in [14] and -0.0795 in [20].

The values are drawn from PubChem BioAssay.
